Each structure is given as a SMILES string. Screen size: about 11,000 compounds; about 310 (2.8%) were called active. Cut-off read from the data, not from the text of the source: active = activity change below about -85%; inactive = the rest. Shown is part of a subset that was picked to be rich in actives.

In this test the test system is intestinal alkaline phosphatase [Mus musculus]. In words: activators of mouse IAP, confirmation, biochemical, luminescence, single concentration (AID 434970). The conditions noted are these: purified mouse IAP, CDP-Star luminescence, 30 min, at 10 µM; activation factor: measured here: IAP activation factor, stronger effect = higher value; activity change, negative = activation: stronger effect = lower value.
As to `CN(c1ccccc1C(=O)NCc1ccccn1)S(C)(=O)=O`, the activation factor worked out at 1.03 and the activity change, negative = activation was -3.4% (inactive).

On to `Cc1cc(C)c2c(n1)nn1c(NCCOCCO)cc(C)nc21`, for which the activation factor amounted to 0.968 and the activity change, negative = activation was 3.25% (inactive).

With `CC(C)(C)N(C(=O)Cn1nnc(-c2ccc(F)cc2)n1)C(C(=O)NC1CCCC1)c1ccncc1` (stereo not given), the activation factor was determined as 0.935 and the activity change, negative = activation is 6.5% (inactive).

Consider `CN1CC(COCc2ccccc2)Oc2ccccc2S1(=O)=O` (stereo not given), for which the activation factor amounted to 1.04 and the activity change, negative = activation is -4.4% (inactive).

In the case of `COc1cccc(N/C(C)=C/C(=O)c2ccc(Br)cc2)c1`, the activation factor is 1 and the activity change, negative = activation is -0.05% (inactive).

Regarding `CCc1cccc(CC)c1NC(=O)CSc1nc2ccc(N3C(=O)C4C5C=CC(C5)C4C3=O)cc2s1` (stereo not given), the activation factor worked out at 0.959 and the activity change, negative = activation is 4.1% (inactive).

For `Cc1ccc(NC(=O)Cn2cccc2)c(C)c1`, the activation factor is 1.01 and the activity change, negative = activation is -1.25% (inactive).

As for `Cc1ccc(S(=O)(=O)N2CCC(C(=O)N[C@@H](C)C(=O)NC3CCCCC3)CC2)cc1`, the activation factor was found to be 1.09 and the activity change, negative = activation was -8.65% (inactive).

Regarding `O=C(Nc1ccc(Cl)cc1Cl)NC1CCN(S(=O)(=O)c2ccc(F)cc2)CC1`, the activation factor was found to be 2.16 and the activity change, negative = activation is -116% (active).

As to `COc1ccccc1[C@H]1C(c2cccc(Cl)c2)=NN(c2ccccc2)[C@@H]1CO`, the activation factor turned out to be 1.54 and the activity change, negative = activation was -54.1% (inactive).

Regarding `S=C(Nc1ccc(Cl)c(Cl)c1)NC1CCN(Cc2ccccc2)CC1`, the activation factor turned out to be 1.63 and the activity change, negative = activation is -62.7% (inactive).

On to `CC[C@]12c3[nH]c4cc(-c5ccco5)ccc4c3CCN1C(=O)[C@@H](CC(=O)NC(C)(C)C)C[C@@H]2C(=O)N1CCN(C(=O)C2CC2)CC1`, for which the activation factor came to 0.984 and the activity change, negative = activation was 1.6% (inactive).

As for `Cc1cc2nc(C)n(CCCNC(=O)Nc3cccc4ccccc34)c2cc1C`, the activation factor amounted to 2.18 and the activity change, negative = activation is -118% (active).

On to `CN(C)S(=O)(=O)Oc1cccc(C(=O)Nc2ccc(Cl)c(Cl)c2)c1`, for which the activation factor came to 0.948 and the activity change, negative = activation is 5.2% (inactive).

Take `S=C(Nc1ccc(Oc2ccccc2)cc1)NC1CCCC1`: the activation factor worked out at 1.5 and the activity change, negative = activation is -49.8% (inactive).

For the compound `Cc1ccc(-c2noc(CN3CCC(C(N)=O)CC3)n2)cc1`, the activation factor was found to be 0.997 and the activity change, negative = activation was 0.25% (inactive).

On to `Cc1ccc(NC(=O)NCC2CCN(Cc3cccc(Cl)c3)CC2)c(Cl)c1`, for which the activation factor was 2.2 and the activity change, negative = activation was -120% (active).

Take `Fc1ccc(CNc2nc(-c3ccco3)cc(C(F)(F)F)n2)cc1`: the activation factor is 0.991 and the activity change, negative = activation is 0.9% (inactive).

For `COc1ccc(NC(=O)NC23CC4(C)CC(C)(CC(C)(C4)C2)C3)cc1`, the activation factor is 2.08 and the activity change, negative = activation was -108% (active).

Take `CCOc1ccc(CN2CCC(n3nccc3NC(=O)CCCc3ccccc3)CC2)cc1`: the activation factor was 1.83 and the activity change, negative = activation was -83% (inactive).

With `Cc1ccc2c(c1)c(C)c(C)n2CC(O)CN1CCOCC1` (stereo not given), the activation factor stood at 0.95 and the activity change, negative = activation is 5% (inactive).

Take `CN(CC(=O)Nc1cccc(Cl)c1)S(=O)(=O)c1ccc2[nH]c(=O)oc2c1`: the activation factor came to 0.26 and the activity change, negative = activation is 74.1% (inactive).

For the compound `CCN1CCN(CCC(=O)Nc2cccc(OC)c2)CC1`, the activation factor stood at 0.925 and the activity change, negative = activation was 7.45% (inactive).

With `Cc1cc(C)c(CN2CCN(C(=O)Cn3cnc(C(=O)Nc4ccc(C)c(C)c4)n3)CC2)c(C)c1`, the activation factor came to 1.13 and the activity change, negative = activation was -13.2% (inactive).

`C#CCOCCOCCOCCNc1nc(N2CCN(C(=O)CCCCCCCCCCNC(=O)Cn3cc(CCCCCN)nn3)CC2)nc(N2CCN(C(=O)CCCCCCCCCCNC(=O)[C@@H](CCSC)n3cc(CCO)nn3)CC2)n1`: the activation factor is 3.56 and the activity change, negative = activation is -256% (active).

On to `COc1ccc(Cl)cc1NC(=O)CN1CCC(n2nnc3ccccc32)CC1`, for which the activation factor turned out to be 0.96 and the activity change, negative = activation is 4.05% (inactive).

In the case of `CCO/C(C)=C1\N=C(c2ccc(Cl)cc2)OC1=O`, the activation factor is 1.06 and the activity change, negative = activation was -5.85% (inactive).

Regarding `FC(F)(F)c1cccc(NC(=S)NCc2ccc(Cl)cc2)c1`, the activation factor was 1.18 and the activity change, negative = activation is -18.2% (inactive).

On to `CCOC(=O)c1ccc(NC(=O)c2ccc3c(c2)OCO3)cc1`, for which the activation factor is 0.959 and the activity change, negative = activation was 4.1% (inactive).

As for `Cn1ncc(Cl)c1C(=O)Nc1cccc(Cl)c1`, the activation factor was 1.01 and the activity change, negative = activation is -1.1% (inactive).

Take `O=C(NCCc1ccccc1)c1cc(-c2ccccc2)c(N2CCOCC2)s1`: the activation factor came out at 1.46 and the activity change, negative = activation was -45.9% (inactive).

Turning to `C#CCOCCOCCOCCNc1nc(N2CCN(C(=O)CCCCCCCCCCNC(=O)[C@H](CCCCN)n3cc(C)nn3)CC2)nc(N2CCN(C(=O)CCCCCCCCCCNC(=O)[C@@H]([C@H](C)CC)n3cc(CCCCCN)nn3)CC2)n1`, the activation factor stood at 3.63 and the activity change, negative = activation is -263% (active).

With `O=C(Nc1ccc2c(c1)N(Cc1ccccc1)C(=O)c1ccccc1S2)NC1CC1`, the activation factor is 2.45 and the activity change, negative = activation was -145% (active).

As to `CN(CC(=O)NC(c1ccccc1)c1ccccc1)Cc1nc2ccccc2c(=O)[nH]1`, the activation factor was determined as 2.71 and the activity change, negative = activation was -171% (active).

Turning to `CCN(c1ccccc1)S(=O)(=O)c1ccc(NCC2COc3ccccc3O2)nc1` (stereo not given), the activation factor was determined as 1.29 and the activity change, negative = activation is -28.6% (inactive).
